High-throughput results from PubChem BioAssay.
LGR2 inh: blocks bursicon-induced cAMP signaling via Drosophila LGR2; HEK293 LGR2, CRE-luciferase, bursicon-stimulated, 4 h; inhibition, % at 9.99 µM; hit rate 0.35% among 380,000; AID 720647;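 active = drop in luminescence signal, shown as inhibition above about 50% in the replicate tests, limit read from the data, passing the limit was not always enough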;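 also: agonist challenge used bursicon conditioned medium at about half maximal strength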
EWS-Fli block: inhibitors of EWS/Fli oncoprotein transcriptional activity; A673 NR0B1-luciferase reporter, viability-normalised; inhibition, % at 12.6 µM; hit rate 0.67% among 350,000; AID 651661;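 active = mean inhibition of at least 50% after viability correction, with every replicate also passing that limit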;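 also: firefly luciferase signal divided by Alamar Blue viability fluorescence both relative to DMSO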
KKLEB tox: reduces viability of KKLEB cystic fibrosis airway cells. hit rate 0.36% among 360,000. KKLEB CF airway cells viability, ATPlite luminescence, overnight; active compounds read low; cells stimulated with P. aeruginosa culture filtrate. activity change (cytotoxicity), % at 5 µM. AID 602141;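 active = corrected activity change at or below -50% at 5 µM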
CF NFkB block: inhibitors of cystic fibrosis induced NF-kB | KKLEB NF-kB-GFP reporter, PAF-induced, GFP fluorescence overnight | inhibition, % at 5 µM | hit rate 0.86% among 360,000;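 active = at least 50% inhibition at 5 µM, scaled per plate between neutral and stimulator controls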;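 also: PAF is a Pseudomonas aeruginosa culture filtrate used as stimulus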
TWEAK-Fn14 inh: inhibitors of TWEAK-Fn14 interaction signaling | TWEAK-stimulated Fn14 reporter cells, luciferase luminescence, 8 h | inhibition, % at 10 µM | hit rate 2% among 360,000 | AID 1159606; in the data active = inhibition above about 50%
TROY signal inh: inhibitors of TROY-dependent NF-kB signaling. inhibition, % at 10 µM. hit rate 0.98% among 360,000. Q293 LMP1-TROYcd NF-kB luciferase reporter, 4 h;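 active = compounds whose plate-normalised and pattern-corrected inhibition of the luciferase reporter signal at the single screening dose is 50% or more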
Numbers stand for hits; 0 = inactive; ? = inconclusive; - = no result shown. This is a sample that favours compounds with a hit; in the whole collection about 2.6% have one here.

SMILES	LGR2 inh	EWS-Fli block	KKLEB tox	CF NFkB block	TWEAK-Fn14 inh	TROY signal inh
C[C@@H]1CCCCO[C@H](CN(C)C(=O)CCCN(C)C)[C@H](C)CN([C@@H](C)CO)C(=O)c2cc(N(C)C)ccc2O1	0	0	-	-	-	-
Cc1ccc(Sc2ncnc(N)c2[N+](=O)[O-])cc1	0	-	0	0	0	0
O=C(COC(=O)c1nc(Cl)c(Cl)c(Cl)c1Cl)c1ccc[nH]1	0	0	0	0	0	67
CC(=O)Nc1nc2c(ccc3ccccc32)s1	0	0	0	0	0	0
C#CCN(C[C@@H]1[C@@H](OC(=O)NCC2CCCCC2)[C@@H](OC(=O)NCC2CCCCC2)Cn2c(=O)ccc(=O)n21)S(=O)(=O)c1ccc(C)cc1	72.1	0	-96.6	106.0	106.9	73.9
O=C(CCCc1nc2ccccc2s1)Nc1nccs1	-	-	0	0	0	0
COc1ccc(Nc2ncc(C(=O)N3CCN(Cc4ccccc4)CC3)c3ccccc23)cc1	-	-	0	0	96	0
COc1cc2c(cc1OC)C(C1C(=O)CC(C)(C)CC1=O)N(C(=O)CCl)CC2 (stereo not given)	0	0	0	0	0	0
Cc1nc(Nc2nc3c(c(=O)[nH]2)CCC3)nc2ccccc12	-	-	0	65	69	0
CC1=NOC(=O)/C1=C/c1ccc(-c2ccc(Cl)cc2)o1	-	-	0	0	73	78
COc1cc(C(=O)N/N=C/c2coc3ccccc3c2=O)cc(OC)c1OC	0	0	0	0	0	0
O=C(C[C@@H]1C[C@@H]2c3cc(NC(=O)C4CCOCC4)ccc3O[C@@H]2[C@@H](CO)O1)NCCN1CCCCC1	0	0	-	-	-	-
Cc1ccc(NC(=S)NNC(=S)Nc2ccc(C)cc2C)cc1	0	0	0	56.8	0	0
COc1ccc(CC(N)c2csc(NC(=O)Nc3ccccc3Oc3ccccc3)n2)cc1 (stereo not given)	0	0	0	0	0	0
C[C@]12C[C@H](O)[C@H]3[C@@H](CCC4=CC(=O)CC[C@@]43C)[C@@H]1CC[C@@H]2C(=O)CO	0	0	0	0	0	0
COc1ccc(C(=O)Nc2ccc(Oc3nc(C)nc4sc(-c5ccccc5)cc34)cc2)cc1OC	0	-	-53.3	0	0	0
CCc1nnc(NC(=O)c2nc(S(=O)(=O)Cc3ccc(C)cc3)ncc2Cl)s1	0	-	-82	94	95	51
C[C@@H]1CN([C@H](C)CO)C(=O)c2cc(NS(=O)(=O)c3ccc(F)cc3)ccc2O[C@@H]1CN(C)Cc1ccc(C(F)(F)F)cc1	0	68	-	-	-	-
O=C(CN1C(=O)c2ccccc2C1=O)Nc1ccc(-c2nc3ccccc3o2)cc1	-	-	0	0	72.1	-
C[C@H]1CN([C@@H](C)CO)C(=O)c2cc(C#CC3CC3)cnc2O[C@H]1CN(C)C(=O)Nc1ccc(F)cc1	0	0	-	-	-	-
CCS(=O)(=O)Nc1ccc2c(c1)C(=O)N(C)C[C@H](OC)[C@@H](C)CN(C)[C@@H](C)CO2	0	0	-	-	-	-
COc1ccc([C@H]2CC(=O)C=C(c3ccc4[nH]ccc4c3)C2)cc1OC	0	0	0	0	0	53.0
O=C(Nc1ccc(N2CCN(C(=O)c3ccccc3)CC2)cc1)c1ccc2c(c1)OCO2	-	-	0	0	0	0
CCOc1cc(C(=O)OCC(=O)c2cc(C)n(CC3CCCO3)c2C)ccc1OCC(=O)N1CCOCC1 (stereo not given)	-	0	0	0	0	0
Nc1ncnc(Sc2ncccn2)c1[N+](=O)[O-]	?	0	0	55	71	0
SMILES	LGR2 inh	EWS-Fli block	KKLEB tox	CF NFkB block	TWEAK-Fn14 inh	TROY signal inh
CCC(c1ccc(O)cc1)C(CC)c1ccc(O)cc1 (stereo not given)	0	0	0	0	0	52.4
N=c1c(C(=O)NC2CCCCC2)cc2c(=O)n3ccccc3nc2n1Cc1ccco1	0	0	0	0	85	0
O=C(C[C@@H]1C=C[C@@H](NC(=O)CCN2CCCCC2)[C@H](CO)O1)Nc1ccccc1	0	0	-	-	-	-
Cn1ncc2c(O/N=C(\N)c3ccc(C(F)(F)F)cc3)ncnc21	-	68.3	0	0	0	0
O=S(=O)(c1ccccc1)N1CCCCN2[C@H](CO)[C@@H](c3ccc(C#Cc4ccccc4)cc3)[C@H]2C1	0	-	-	-	-	-
C[C@@H]1CN([C@H](C)CO)C(=O)c2cc(-c3ccc(C#N)cc3)cnc2O[C@@H]1CN(C)CC1CCCC1	0	0	-	-	-	-
O=C(NCC(F)(F)F)[C@@H]1[C@@H](CO)[C@@H]2Cn3c(cccc3=O)[C@@H]2N1Cc1cccc(F)c1	0	0	-	-	-	-
Cc1ccc(C)c(N2CCN(C(=O)c3cc4c(C)nc5ccccc5c4o3)CC2)c1	0	0	0	0	0	52
